We go through four molecules from PubChem BioAssay.

Calls of active or inactive are those of the source. Cut-off read from the data, not from the text of the source, unless noted: active = inhibition above about 30%; inactive = the rest.

For assay [1], the target named is Nuclear receptor coactivator 3 (Homo sapiens) (UniProt Q9Y6Q9). Kind of assay: SRC3 coactivator transcriptional activity inhibitors, confirmation, cell-based, luminescence, quadruplicate (AID 588792;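 active = mean inhibition over 43.08%, the solvent-only control mean plus 3 SD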;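 note: 0% = DMSO treated cells and 100% = gossypol at 36 µM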). Particulars: HEK293 GAL4-SRC3 luciferase reporter, at 3.6 µM, hits give high values. (In general: Reporter assays use an easily measured gene product as a stand-in for the process of interest.)

Assay [2] concerns transactivating tegument protein VP16 (Human herpesvirus 1), Gal4-VP16 luciferase reporter. The assay can be described thus: VP16 transactivation inhibitors, counter-screen for SRC3 inhibitor project, cell-based, luminescence, high throughput (AID 588794). Particulars: mammalian cells, VP16-driven luciferase reporter luminescence; at 3.6 µM; hits give high values. Background: The purpose of a counterscreen is to sort out artefacts and off-target activity.

Chain of Nuclear receptor coactivator 3 (Homo sapiens) (Q9Y6Q9 whole entry, looked up, the tested form may be a part): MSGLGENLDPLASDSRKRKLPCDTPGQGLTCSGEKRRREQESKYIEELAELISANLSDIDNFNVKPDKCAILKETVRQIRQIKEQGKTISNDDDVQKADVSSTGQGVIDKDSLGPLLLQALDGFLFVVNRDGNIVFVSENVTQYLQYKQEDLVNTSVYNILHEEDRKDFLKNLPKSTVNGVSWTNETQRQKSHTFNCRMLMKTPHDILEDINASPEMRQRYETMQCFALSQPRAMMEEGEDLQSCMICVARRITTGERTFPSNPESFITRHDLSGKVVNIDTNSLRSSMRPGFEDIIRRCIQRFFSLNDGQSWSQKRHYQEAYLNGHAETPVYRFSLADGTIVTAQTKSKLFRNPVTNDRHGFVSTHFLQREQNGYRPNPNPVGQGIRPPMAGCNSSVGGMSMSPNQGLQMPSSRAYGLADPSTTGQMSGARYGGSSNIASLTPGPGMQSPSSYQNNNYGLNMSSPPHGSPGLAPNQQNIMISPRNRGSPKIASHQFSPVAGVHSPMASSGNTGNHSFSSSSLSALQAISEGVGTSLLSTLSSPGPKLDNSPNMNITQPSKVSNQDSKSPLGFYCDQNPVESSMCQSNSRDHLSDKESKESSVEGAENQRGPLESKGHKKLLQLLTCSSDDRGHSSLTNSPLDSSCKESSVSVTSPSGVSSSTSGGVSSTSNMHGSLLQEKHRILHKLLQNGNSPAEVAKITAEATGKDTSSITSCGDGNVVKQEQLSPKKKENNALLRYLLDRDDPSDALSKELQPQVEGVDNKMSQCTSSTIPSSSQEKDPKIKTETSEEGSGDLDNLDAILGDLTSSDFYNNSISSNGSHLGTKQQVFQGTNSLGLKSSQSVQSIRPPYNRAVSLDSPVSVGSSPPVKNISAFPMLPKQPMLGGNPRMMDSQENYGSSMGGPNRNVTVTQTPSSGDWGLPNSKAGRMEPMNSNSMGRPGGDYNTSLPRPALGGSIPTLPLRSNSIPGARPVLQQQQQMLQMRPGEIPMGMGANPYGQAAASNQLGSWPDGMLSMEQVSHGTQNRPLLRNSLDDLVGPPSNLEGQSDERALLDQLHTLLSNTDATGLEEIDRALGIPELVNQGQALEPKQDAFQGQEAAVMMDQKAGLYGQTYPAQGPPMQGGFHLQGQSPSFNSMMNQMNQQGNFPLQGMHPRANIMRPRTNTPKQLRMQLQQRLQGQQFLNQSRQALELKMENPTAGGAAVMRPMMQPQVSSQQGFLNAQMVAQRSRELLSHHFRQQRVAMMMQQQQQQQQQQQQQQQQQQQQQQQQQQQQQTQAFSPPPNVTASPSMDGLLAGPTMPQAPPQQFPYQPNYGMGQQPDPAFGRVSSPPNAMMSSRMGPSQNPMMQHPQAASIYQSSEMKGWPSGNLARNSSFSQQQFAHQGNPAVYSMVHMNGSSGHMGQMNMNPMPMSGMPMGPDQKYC

The term inhibition denotes the change of the read-out against control, counted positive when it falls. `Fc1ccc(-c2noc(C3CCN(Cc4cccnc4)CC3)n2)cc1`: the inhibition in assay [1] was -4.45% (inactive); in assay [2] it was 6.14% (inactive).
For `CCCn1nc(C(=O)NCC2COc3ccccc3O2)c2ccccc2c1=O` (stereo not drawn) the same measures were 9.61% (inactive) and 3.2% (inactive).
For `O=C(CC12CC3CC(CC(C3)C1)C2)Nc1nncs1`, the inhibition in assay [1] was 15.4% (inactive); in assay [2], 19.6% (inactive).
As for `COC(=O)c1c(NC(=O)c2ccccc2)sc(C(N)=O)c1C`, the inhibition was 26.7% (inactive) in assay [1] and 55.4% (active) in assay [2].
